Percent Effect data for ten compounds are collected here from ChEMBL document CHEMBL3988442, “University of Dundee, Small-Polar-MMV Screening Library” (2021).

Common to all, as to set-up: scale not given: direction of the effect not stated beside the values
For test [1], the target named is Protein translocase subunit SecA (Escherichia coli (strain K12)) (UniProt P10408). The test can be described thus: Assay to Identify E. coli SecA ATPase Inhibitors. It counts as functional. The note with it: 30 µM.
Test [2] has as its target T1, Ubiquitin-activating enzyme e1, putative (Leishmania donovani (strain BPK282A1)) (UniProt E9BSI1).
T1 sequence (whole entry): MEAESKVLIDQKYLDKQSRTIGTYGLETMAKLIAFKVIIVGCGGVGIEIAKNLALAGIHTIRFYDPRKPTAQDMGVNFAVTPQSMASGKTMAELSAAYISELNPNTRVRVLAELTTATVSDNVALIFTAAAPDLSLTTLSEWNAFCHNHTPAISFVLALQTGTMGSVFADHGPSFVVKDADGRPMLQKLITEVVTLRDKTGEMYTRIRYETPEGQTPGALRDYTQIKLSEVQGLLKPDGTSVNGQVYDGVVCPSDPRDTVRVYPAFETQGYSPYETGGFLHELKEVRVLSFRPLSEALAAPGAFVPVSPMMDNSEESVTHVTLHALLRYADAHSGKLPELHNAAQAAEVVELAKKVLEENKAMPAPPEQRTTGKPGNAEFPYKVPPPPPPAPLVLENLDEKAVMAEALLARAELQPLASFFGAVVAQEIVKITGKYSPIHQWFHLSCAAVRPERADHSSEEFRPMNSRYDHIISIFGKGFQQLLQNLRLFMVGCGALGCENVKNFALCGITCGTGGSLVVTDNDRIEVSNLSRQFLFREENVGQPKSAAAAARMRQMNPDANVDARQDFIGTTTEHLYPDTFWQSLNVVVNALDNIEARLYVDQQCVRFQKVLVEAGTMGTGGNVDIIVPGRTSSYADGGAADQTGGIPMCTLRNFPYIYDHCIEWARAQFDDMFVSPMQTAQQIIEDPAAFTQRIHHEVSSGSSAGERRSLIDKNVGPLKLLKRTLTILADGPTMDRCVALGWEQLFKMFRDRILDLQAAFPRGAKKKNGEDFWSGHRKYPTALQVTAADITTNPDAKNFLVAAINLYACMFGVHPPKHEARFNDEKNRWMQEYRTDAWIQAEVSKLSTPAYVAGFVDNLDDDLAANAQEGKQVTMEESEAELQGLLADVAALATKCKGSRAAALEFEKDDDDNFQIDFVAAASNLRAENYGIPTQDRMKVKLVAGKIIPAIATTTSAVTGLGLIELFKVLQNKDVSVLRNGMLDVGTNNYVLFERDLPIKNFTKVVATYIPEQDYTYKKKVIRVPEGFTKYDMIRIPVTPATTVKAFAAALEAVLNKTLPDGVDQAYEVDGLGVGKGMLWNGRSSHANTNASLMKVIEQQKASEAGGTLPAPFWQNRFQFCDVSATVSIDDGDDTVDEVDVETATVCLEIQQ
The experiment in a line: Leishmania donovani Ubiquitin Activating Enzyme (LdE1). It counts as functional. The note with it: 30 µM.

Test [3] concerns the target Sialic acid-binding Ig-like lectin 9 (Homo sapiens) (UniProt Q9Y336). The experiment in a line: Hs-Siglec9 ALPHAscreen SOP 20170721. The note with it: 10 µM. On the technique in general: Bead proximity is the source of the signal in Alpha formats.
Another test relates to Trypanosoma cruzi. The test can be described thus: Trypanosoma cruzi phosphomannomutase and mannose-1-phosphate guanylyltransferase assay. It counts as functional. As to conditions: 10 µM.
Test [4] addresses T2, Arginase-2, mitochondrial (Homo sapiens) (UniProt P78540).
T2 sequence (whole entry): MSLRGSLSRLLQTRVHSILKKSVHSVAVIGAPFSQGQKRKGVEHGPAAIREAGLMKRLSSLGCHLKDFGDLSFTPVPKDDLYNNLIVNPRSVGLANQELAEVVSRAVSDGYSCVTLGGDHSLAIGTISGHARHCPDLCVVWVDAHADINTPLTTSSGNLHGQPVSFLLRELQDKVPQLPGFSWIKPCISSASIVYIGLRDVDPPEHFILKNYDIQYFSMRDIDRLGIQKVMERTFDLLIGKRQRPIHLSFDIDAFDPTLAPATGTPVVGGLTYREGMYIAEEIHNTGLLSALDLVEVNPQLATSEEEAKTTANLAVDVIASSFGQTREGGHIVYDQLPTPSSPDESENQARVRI
The test can be described thus: in vitro enzyme assay to detect the production of urea directly proportional to the activity of Arginase II. Further: in the data most compounds retested in dose-response had high values. It counts as functional. The note with it: 33.3 µM.

For test [5], the target named is T3, Proteasome subunit beta (Trypanosoma cruzi) (UniProt O96673).
T3 sequence (whole entry): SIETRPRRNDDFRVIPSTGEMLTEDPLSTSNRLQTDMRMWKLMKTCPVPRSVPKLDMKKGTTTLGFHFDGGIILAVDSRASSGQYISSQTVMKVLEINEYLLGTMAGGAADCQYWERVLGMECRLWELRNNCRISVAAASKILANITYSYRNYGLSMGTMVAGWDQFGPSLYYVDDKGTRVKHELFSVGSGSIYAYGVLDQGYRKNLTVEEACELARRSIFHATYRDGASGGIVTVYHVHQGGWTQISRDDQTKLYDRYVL
The experiment in a line: Trypanosoma cruzi proteasome chymotrypsin-like activity (TcProtChymo) assay. Further: in the data most compounds retested in dose-response had high values. As to conditions: 9.37 µM. It counts as functional.

The species named for another test is Homo sapiens. The test can be described thus: To identify inhibition of the IFN signalling (Jak-Stat) pathway via expression of an eGFP reporter gene under the control of an IFN-stimulated response element (ISRE) containing MxA promoter. It counts as functional. As to conditions: 30 µM. Background: In a reporter assay the amount or activity of a reporter protein is the signal.

The target in test [6] is T4, Tyrosyl-tRNA synthetase, putative (Trypanosoma cruzi (strain CL Brener)) (UniProt Q4DSP6).
T4 sequence (whole entry): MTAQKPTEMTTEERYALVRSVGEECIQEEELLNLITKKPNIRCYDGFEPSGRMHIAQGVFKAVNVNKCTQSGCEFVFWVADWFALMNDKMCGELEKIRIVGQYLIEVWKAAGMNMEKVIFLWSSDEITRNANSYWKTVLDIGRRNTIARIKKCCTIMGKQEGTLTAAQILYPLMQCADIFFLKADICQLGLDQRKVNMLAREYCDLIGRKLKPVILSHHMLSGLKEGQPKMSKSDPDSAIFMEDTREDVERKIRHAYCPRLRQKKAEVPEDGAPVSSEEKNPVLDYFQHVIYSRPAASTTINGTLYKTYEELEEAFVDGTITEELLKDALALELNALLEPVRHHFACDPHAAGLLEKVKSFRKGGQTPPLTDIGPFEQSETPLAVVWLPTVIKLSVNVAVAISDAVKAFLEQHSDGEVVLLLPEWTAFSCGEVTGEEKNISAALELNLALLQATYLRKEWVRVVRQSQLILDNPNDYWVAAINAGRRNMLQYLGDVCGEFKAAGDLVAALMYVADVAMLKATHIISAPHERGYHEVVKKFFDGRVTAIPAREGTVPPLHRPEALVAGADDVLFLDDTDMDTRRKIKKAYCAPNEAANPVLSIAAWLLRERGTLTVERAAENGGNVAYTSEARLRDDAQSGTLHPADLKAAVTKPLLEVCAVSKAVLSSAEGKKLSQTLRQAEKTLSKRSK
The test can be described thus: Trypanosoma cruzi tyrosyl tRNA synthetase (TcYRS) _High Tyrosine SOP. Further: in the data most compounds retested in dose-response had high values. It counts as functional. The note with it: 30 µM.

Test [7] deals with T4, Tyrosyl-tRNA synthetase, putative (Trypanosoma cruzi (strain CL Brener)). The experiment in a line: Trypanosoma cruzi tyrosyl tRNA synthetase (TcYRS) SOP. It counts as functional. The note with it: 30 µM.
For test [8], the target named is Chromo domain-containing protein 1 (Saccharomyces cerevisiae (strain ATCC 204508 / S288c) (Baker's yeast)) (UniProt P32657). The experiment in a line: ScCHD-1 Enzyme Inhibition Assay. Further: in the data most compounds retested in dose-response had high values. It counts as functional. As to conditions: 30 µM.

Molecules are shown by their SMILES. For some of these results: Potency and affinity values are given separately.

Sequence of Chromo domain-containing protein 1 (Saccharomyces cerevisiae (strain ATCC 204508 / S288c) (Baker's yeast)) (P32657 whole entry, the tested form may be a part): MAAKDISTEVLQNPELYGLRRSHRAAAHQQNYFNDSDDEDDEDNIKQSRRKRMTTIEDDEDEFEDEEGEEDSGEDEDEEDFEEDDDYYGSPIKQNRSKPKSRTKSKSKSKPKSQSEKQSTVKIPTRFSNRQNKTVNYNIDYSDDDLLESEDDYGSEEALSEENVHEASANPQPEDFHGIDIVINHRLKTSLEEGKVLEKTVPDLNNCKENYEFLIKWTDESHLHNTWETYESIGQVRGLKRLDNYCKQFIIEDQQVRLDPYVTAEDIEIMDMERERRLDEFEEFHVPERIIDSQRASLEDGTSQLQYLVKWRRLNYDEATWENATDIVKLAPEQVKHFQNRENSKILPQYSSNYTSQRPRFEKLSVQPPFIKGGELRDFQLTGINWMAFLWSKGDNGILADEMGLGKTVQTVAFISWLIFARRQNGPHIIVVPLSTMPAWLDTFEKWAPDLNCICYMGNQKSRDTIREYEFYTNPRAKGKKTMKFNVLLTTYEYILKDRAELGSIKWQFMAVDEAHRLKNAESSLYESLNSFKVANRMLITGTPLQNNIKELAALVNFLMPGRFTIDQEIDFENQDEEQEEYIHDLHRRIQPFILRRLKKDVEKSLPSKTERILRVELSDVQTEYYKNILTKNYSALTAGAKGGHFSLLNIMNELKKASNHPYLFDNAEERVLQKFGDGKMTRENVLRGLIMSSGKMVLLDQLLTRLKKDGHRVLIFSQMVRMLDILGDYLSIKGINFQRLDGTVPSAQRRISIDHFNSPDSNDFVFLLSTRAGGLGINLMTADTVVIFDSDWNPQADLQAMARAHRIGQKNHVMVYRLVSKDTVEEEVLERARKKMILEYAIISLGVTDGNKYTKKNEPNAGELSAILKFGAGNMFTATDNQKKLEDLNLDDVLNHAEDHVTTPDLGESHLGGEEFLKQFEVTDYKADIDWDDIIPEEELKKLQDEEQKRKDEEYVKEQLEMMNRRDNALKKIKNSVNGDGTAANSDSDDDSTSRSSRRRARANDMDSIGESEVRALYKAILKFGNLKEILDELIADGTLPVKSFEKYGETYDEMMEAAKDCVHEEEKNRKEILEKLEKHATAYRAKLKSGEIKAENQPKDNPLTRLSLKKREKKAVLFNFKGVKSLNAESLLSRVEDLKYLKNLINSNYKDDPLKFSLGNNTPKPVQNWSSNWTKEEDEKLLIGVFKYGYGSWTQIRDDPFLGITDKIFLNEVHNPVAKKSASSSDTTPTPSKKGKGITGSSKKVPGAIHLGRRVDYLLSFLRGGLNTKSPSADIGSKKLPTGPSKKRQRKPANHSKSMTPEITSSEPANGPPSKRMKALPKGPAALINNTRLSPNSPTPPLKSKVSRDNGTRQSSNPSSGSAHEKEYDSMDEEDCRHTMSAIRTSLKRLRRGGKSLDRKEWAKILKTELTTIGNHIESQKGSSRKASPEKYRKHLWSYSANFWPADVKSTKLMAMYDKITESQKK
Sequence of Protein translocase subunit SecA (Escherichia coli (strain K12)) (P10408 whole entry): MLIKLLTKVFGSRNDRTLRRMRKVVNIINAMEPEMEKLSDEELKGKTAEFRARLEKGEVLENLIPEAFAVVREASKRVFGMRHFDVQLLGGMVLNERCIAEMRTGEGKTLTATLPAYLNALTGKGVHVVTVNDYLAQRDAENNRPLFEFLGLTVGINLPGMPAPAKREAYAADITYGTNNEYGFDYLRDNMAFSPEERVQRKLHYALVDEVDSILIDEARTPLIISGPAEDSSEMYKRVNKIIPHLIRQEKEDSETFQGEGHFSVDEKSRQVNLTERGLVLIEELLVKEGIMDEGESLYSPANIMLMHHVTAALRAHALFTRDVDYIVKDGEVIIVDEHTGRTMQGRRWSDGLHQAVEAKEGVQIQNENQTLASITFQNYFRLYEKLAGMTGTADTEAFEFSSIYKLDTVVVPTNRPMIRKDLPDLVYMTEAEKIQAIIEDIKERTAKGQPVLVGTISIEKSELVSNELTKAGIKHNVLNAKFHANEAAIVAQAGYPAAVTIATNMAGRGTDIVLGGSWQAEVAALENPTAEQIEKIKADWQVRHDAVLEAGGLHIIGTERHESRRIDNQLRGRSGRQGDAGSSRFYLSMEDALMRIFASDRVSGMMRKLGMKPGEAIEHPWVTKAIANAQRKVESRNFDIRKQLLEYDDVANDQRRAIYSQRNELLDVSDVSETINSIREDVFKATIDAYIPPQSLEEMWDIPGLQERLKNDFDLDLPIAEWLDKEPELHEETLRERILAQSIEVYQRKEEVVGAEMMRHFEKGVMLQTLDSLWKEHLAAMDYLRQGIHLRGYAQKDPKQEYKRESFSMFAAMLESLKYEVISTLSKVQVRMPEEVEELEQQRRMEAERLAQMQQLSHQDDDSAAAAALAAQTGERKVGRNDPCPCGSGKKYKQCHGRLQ
Sequence of Sialic acid-binding Ig-like lectin 9 (Homo sapiens) (Q9Y336 whole entry): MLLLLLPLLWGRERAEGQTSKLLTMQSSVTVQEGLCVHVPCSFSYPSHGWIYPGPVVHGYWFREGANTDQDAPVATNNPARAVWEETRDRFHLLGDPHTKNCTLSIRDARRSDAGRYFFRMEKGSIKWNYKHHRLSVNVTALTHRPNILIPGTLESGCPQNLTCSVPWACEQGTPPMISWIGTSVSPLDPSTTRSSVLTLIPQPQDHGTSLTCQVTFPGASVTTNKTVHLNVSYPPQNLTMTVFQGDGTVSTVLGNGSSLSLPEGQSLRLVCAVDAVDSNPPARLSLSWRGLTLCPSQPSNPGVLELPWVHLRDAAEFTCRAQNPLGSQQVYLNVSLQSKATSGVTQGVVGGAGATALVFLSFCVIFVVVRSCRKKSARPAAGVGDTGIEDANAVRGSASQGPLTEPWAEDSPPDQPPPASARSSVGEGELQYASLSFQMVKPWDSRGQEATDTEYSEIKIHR

As for `CCn1nc2c(cc1=O)CN(Cc1nc(CCOC)no1)CC2`, the Percent Effect in test [1] is -2.71%; in [2], 5.13%; in test [3], -1.28%; in the test on Trypanosoma cruzi, 4.6%; in test [4] it was 9.43%; in test [5], 0.427%. Moreover, the Percent Effect was 4.98% in the test listed under Homo sapiens, 0.478% in test [6], 8.43% in test [7] and -3.33% in test [8].
For the compound `COCC(=O)N1CCC2(CC1)CC(CC(=O)NC1CC1)c1ccccc12` (stereo not given), the Percent Effect in test [1] was -8.48%; in test [2], -1.3%; in test [3], 3.8%; with Trypanosoma cruzi it was -1.66%; in test [4] it was -6.88%; in test [5] it was -0.0883%. In addition, the Percent Effect in the test listed under Homo sapiens is -8.57%; in [6], -0.526%; in test [7] it was 5.13%; in test [8] it was -0.682%.
Regarding `O=C(NCCOc1ccc2c(c1)CCC2)N1CCS(=O)(=O)CC1`, the Percent Effect in [1] was -6.68%; in test [2] it was 2.56%; in test [3], -7.49%; in the test with Trypanosoma cruzi, -1.78%; in test [4], -0.82%; in test [5] it was 1.28%. Moreover, the Percent Effect is 23.2% in the test filed under Homo sapiens, -1.44% in [6], -1.21% in test [7] and -2.29% in test [8].
For the compound `Fc1ccccc1Cc1noc(CN2CCCC(CN3CCCC3)C2)n1` (stereo not given), the Percent Effect in [1] was -7.22%; in test [2], -2.7%; in test [3], 4.23%; in the test with Trypanosoma cruzi, 7.86%; in [4], -2.45%; in test [5], 3.08%. The Percent Effect in the test listed under Homo sapiens was -6.53%; in [6], 6.92%; in [7], 12.2%; in test [8], -3.21%.
Regarding `CC(NC(=O)N1CCC(OCc2ccccc2)CC1)c1nncn1C` (stereo not given), the Percent Effect in [1] is -3.83%; in [2], 5.33%; in test [3] it was -0.332%; with Trypanosoma cruzi it was 7.63%; in test [4], 1.33%; in test [5], 14.8%. In addition, the Percent Effect was 15.6% in the test listed under Homo sapiens, 2.63% in [6], 12.8% in test [7] and -8.27% in [8].
In the case of `Cc1nn(-c2ccccc2)cc1C(=O)N1CCCC(n2cccn2)C1` (stereo not given), the Percent Effect in test [1] was -2.22%; in test [2], 13.3%; in test [3] it was 4.19%; with Trypanosoma cruzi, 1%; in [4], 7.09%; in test [5], 9.07%. Also, the Percent Effect was -2.62% in the test listed under Homo sapiens, 4.74% in [6], 12.8% in test [7] and -12.7% in test [8].
As for `COc1ccc(C2CC(=O)Nc3c2cnn3C2CCCC2)cc1` (stereo not given), the Percent Effect in test [1] was -8.84%; in [2], -2.7%; in test [3], -0.717%; in the test on Trypanosoma cruzi, 2.62%; in [4], 2.45%; in test [5], 5.31%. For the same compound, the Percent Effect in the test listed under Homo sapiens was 8.51%; in test [6], 6.92%; in test [7], 4.88%; in test [8] it was -1.74%.
As to `Cc1cc(NC(=O)NCC(C)N2CCc3ccccc32)no1` (stereo not given), the Percent Effect was -4.79% in [1]; 26% in test [2]; 2.28% in test [3]; -3.54% with Trypanosoma cruzi; 1.02% in [4]; 5.96% in [5]. In addition, the Percent Effect in the test filed under Homo sapiens was -2.59%; in [6], 12.8%; in [7], 21.2%; in test [8] it was -6.91%.
On to `Cn1cc(CN2CCC3(CCCN3S(C)(=O)=O)CC2)cn1`, for which the Percent Effect in test [1] was -3.77%; in test [2] it was -1.3%; in test [3], -1.55%; in the test with Trypanosoma cruzi, -5.36%; in test [4], -0.81%; in [5] it was 1.15%. Also, the Percent Effect was 1.96% in the test filed under Homo sapiens, -2.63% in [6], -25.6% in test [7] and -1.37% in [8].
For `O=C(Nc1ccccc1)N1CCn2nnc(COc3cccnc3)c2C1`, the Percent Effect is -6.28% in test [1]; 6.49% in [2]; -0.598% in [3]; -0.487% with Trypanosoma cruzi; 4.86% in test [4]; 5.56% in [5]. Moreover, the Percent Effect in the test filed under Homo sapiens was -5.86%; in test [6] it was 8.95%; in test [7] it was 15.4%; in test [8], 5.54%.
